Records with an inconclusive call do not appear. Calls of active or inactive are those of the source. Calls follow the shape of the dose curve; as a rule, active = well fitted cell-killing curve with a large enough effect in the repeat runs; inconclusive = weak or mixed curves, or effect the other way; inactive = flat fitted curve, though single readings scatter.
Assay: Human pregnane X receptor (PXR) small molecule agonists, qHTS cell viability counter screen (AID 1346977); also: nearly all actives have a fitted effect of over 50% in size
Details: PXR-Luc HepG2 viability, CellTiter-Fluor, 24 h; series mostly up to 92.4 µM; activity change, negative = cytotoxicity: at the top concentration
Text: U.S. Tox21 Program National Center for Advancing Translational Sciences [NCATS] NIH Chemical Genomics Center [NCGC] U.S. Environmental Protection Agency [EPA] National Institutes of Environmental Health Sciences [NIEHS] National Toxicology Program [NTP] U.S. Food and Drug Administration [FDA] Tox21 Assay Overview: The human pregnane X receptor (hPXR) regulates the expression of several drug metabolizing enzymes and induction of these proteins is a major mechanism for developing drug resistance in cancer. One such key enzyme catalyzing the drug metabolism is cytochrome P450 3A4 (CYP3A4). Changes in CYP3A4 expression affect drug metabolism, thereby reducing the therapeutic efficacy and altering toxicological response to a drug and which finally causes adverse drug interaction. To screen Tox21 libraries for compounds that activate hPXR-mediated CYP3A4 gene expression, PXR-Luc HepG2 cells were used. Also cytotoxicity of the compounds was tested in parallel by measuring the cell viability using CellTiter-Fluor assay system in the same wells.
Tox21 Assay Protocol Summary: PXR-Luc HepG2 cells were dispensed at 2,000 per well in 5uL of assay medium containing 5% charcoal-stripped FBS into white solid bottom 1536-well plates (Corning Life Sciences, Corning, NY) using a Multidrop Combi (Thermo Scientific, Waltham, MA) dispenser. The assay plates were incubated at 37 C and 5% CO2 for 5hr, and then 23nL of compounds dissolved in DMSO and positive control were transferred using a Pintool station (Wako, San Diego, CA). The assay plates were incubated at 37C and 5% CO2 for 24hr. For cytotoxicity read, after 23hr incubation at 37C, 1uL CellTiter-Fluor reagent (Promega Corporation, Madison, WI) was added to each well of the assay plates using Flying Reagent Dispenser (FRD, Aurora Discovery, San Diego, CA). After 1hr incubation at 37C and 5% CO2, the fluorescence signal was quantified using a ViewLux plate reader (PerkinElmer, Shelton, CT).
% is scaled to controls: 0 for no effect and ±100 for the full control effect; potency is read from the fitted curve at half-maximal effect.

| SMILES | activity change, negative = cytotoxicity | Potency |
| --- | --- | --- |
| Cc1ccc(C(C)C)cc1O | -0.709% (inactive) | – |
| CC(=O)Oc1cc(C(C)C)c(OCCN(C)C)cc1C | 5.88% [at 42.5 µM] (inactive) | – |
| CCCS(=O)c1ccc2nc(NC(=O)OC)[nH]c2c1 (stereo not given) | 5.85% [at 42.5 µM] (inactive) | – |
| CO[C@@]1(NC(=O)CSCC#N)C(=O)N2C(C(=O)O)=C(CSc3nnnn3C)CS[C@@H]21 | 14.5% [at 42.5 µM] (inactive) | – |
| CCOc1ccc2nc(N)sc2c1 | 1.2% (inactive) | – |
| CO[Si](C)(C)OC | 3.65% (inactive) | – |
| CC(C)c1ccccc1 | -7.26% (inactive) | – |
| CCCCc1ccc2nc(NC(=O)OC)[nH]c2c1 | -8.24% [at 42.5 µM] (inactive) | – |
| CN(CC1(C)CCCO1)S(=O)(=O)c1ccc(Cl)c(S(N)(=O)=O)c1 (stereo not given) | 8.9% [at 42.5 µM] (inactive) | – |
| CCOC(=O)c1ccccc1O | 7.12% [at 42.5 µM] (inactive) | – |
| OC[C@H]1O[C@@H](O[C@H]2[C@H](O)[C@@H](O)[C@H](O)O[C@@H]2CO)[C@H](O)[C@@H](O)[C@H]1O | 2.92% (inactive) | – |
| COc1cc(C)ccc1C(C)C | -2.52% (inactive) | – |
| CN1CCN(c2c(F)cc3c(=O)c(C(=O)O)cn(CCF)c3c2F)CC1 | 2.66% [at 42.5 µM] (inactive) | – |
| C[C@@H]1CN(c2c(F)c(N)c3c(=O)c(C(=O)O)cn(C4CC4)c3c2F)C[C@H](C)N1 | 5.72% [at 19 µM] (inactive) | – |
| CN1CCC[C@@H]1Cc1c[nH]c2ccc(CCS(=O)(=O)c3ccccc3)cc12 | -20.3% [at 42.5 µM] (inactive) | – |
| CCC(=O)Nc1ccc(O)cc1 | 8.67% [at 42.5 µM] (inactive) | – |
| COc1nc(C)nc(NC(=O)NS(=O)(=O)c2ccccc2OCCCl)n1 | 0.625% (inactive) | – |
| Cc1cc(NS(=O)(=O)c2ccc(N)cc2)nc(C)n1 | 11.2% [at 42.5 µM] (inactive) | – |
| CCOC(=O)C(Br)c1ccccc1 (stereo not given) | -2.13% (inactive) | – |
| NC(=O)Cc1cccc(C(=O)c2ccccc2)c1N | 0.418% [at 42.5 µM] (inactive) | – |

| SMILES | activity change, negative = cytotoxicity | Potency |
| --- | --- | --- |
| CC1(C)O[C@@H]2C[C@H]3[C@@H]4CCC5=CC(=O)CC[C@]5(C)[C@@]4(F)[C@@H](O)C[C@]3(C)[C@]2(C(=O)CCl)O1 | 13.8% [at 42.5 µM] (inactive) | – |
| CC(C)Nc1nc(N)nc(Cl)n1 | -0.915% (inactive) | – |
| OCc1ccccc1O | 0.403% [at 42.5 µM] (inactive) | – |
| CC1=NN(c2cc(Cl)c(S(=O)(=O)O)cc2Cl)C(=O)C1N=Nc1ccc(S(=O)(=O)O)cc1 (stereo not given) | – | 54.5 µM (active) |
| CC(C)C(=O)OCC(C)(C)C(O)C(C)C (stereo not given) | 1.11% (inactive) | – |
| CCN(CC)CCNC(=O)COc1ccc(Cl)cc1 | -6.28% [at 42.5 µM] (inactive) | – |
| CCCCN1C[C@H](O)[C@@H](O)[C@H](O)[C@H]1CO | 3.05% [at 42.5 µM] (inactive) | – |
| N#CSCC(=O)O | -5.25% [at 42.5 µM] (inactive) | – |
| C[C@@H]1CN(c2c(F)c(F)c3c(=O)c(C(=O)O)cn(C4CC4)c3c2F)C[C@H](C)N1 | 6.01% [at 19 µM] (inactive) | – |
| CC1CN(c2ccccc2)NC1=O (stereo not given) | -10.4% (inactive) | – |
| CCCCC1CCC(=O)O1 (stereo not given) | 3.61% (inactive) | – |
| CCCOCCC | 11.2% (inactive) | – |
| CC1=C2[C@H](/C=C(\C)C(=O)O)CC[C@@H](C)[C@H]2CC1 | -27.2% (inactive) | – |
| CC1(O)CSC(C)(O)CS1 (stereo not given) | 8.6% (inactive) | – |
| CCC(=O)O[C@]1(C(=O)SCF)[C@H](C)C[C@H]2[C@@H]3C[C@H](F)C4=CC(=O)C=C[C@]4(C)[C@@]3(F)[C@@H](O)C[C@@]21C | 4% [at 42.5 µM] (inactive) | – |
| CC(C)OC(C)C | 1.6% (inactive) | – |
| CC(C)NCC(O)COc1ccc(CCOCC2CC2)cc1 (stereo not given) | -24.3% [at 42.5 µM] (inactive) | – |
| CCCCCCCCCCCCOCCOS(=O)(=O)O | -13.8% (inactive) | – |
| OCCN1CCN(CCO)CC1 | -1.44% (inactive) | – |
| CN1CCN(N)CC1 | 2.19% [at 42.5 µM] (inactive) | – |
